In PubChem BioAssay AID1159580 (chemical genetic matrix, 2015):
The whole screen tested about 5,500 compounds, of which about 2,000 (36%) were called active. Roughly 18% stayed inconclusive and do not appear here. No stated cut-off is given here; in the data, active means normalized growth mostly below about 0.91 (no sharp cut-off); inconclusive means no clear call, values can overlap the other calls; inactive means mostly above about 0.92. Some of the results follow.

Assay: chemical genetic growth profiling, strain panel (AID 1159580);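 further: tested at 20 µM; growth read once vehicle control cultures reached saturation at 30 °C; 1 = growth at the plate median or of vehicle wells; lower values mean less growth of the strain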
Settings: growth OD

Measured: normalized growth

c1cc(C2CCCCC2)ccc1C1CCCCC1
inactive: S. cerevisiae deletion strains, locus YAL013W, strain DEP1, hits give low values 1.01 | S. cerevisiae deletion strains, locus YBR229C, strain ROT2, hits give low values 1 | S. cerevisiae deletion strains, locus YCL061C, strain MRC1, hits give low values 0.965 | S. cerevisiae deletion strains, locus YDL101C, strain DUN1, hits give low values 0.968 | S. cerevisiae deletion strains, locus YDR150W, strain NUM1, hits give low values 0.958 | S. cerevisiae deletion strains, locus YEL061C, strain CIN8, hits give low values 1.01 | S. cerevisiae deletion strains, locus YGR078C, strain PAC10, hits give low values 0.982 | S. cerevisiae deletion strains, locus YHR030C, strain SLT2, hits give low values 0.878 | S. cerevisiae deletion strains, locus YHR087W, strain rtc3, hits give low values 1.04 | S. cerevisiae deletion strains, locus YJR043C, strain POL32, hits give low values 1 | S. cerevisiae deletion strains, locus YJR075W, strain HOC1, hits give low values 1.03 | S. cerevisiae deletion strains, locus YLR039C, strain RIC1, hits give low values 1.05 | S. cerevisiae deletion strains, locus YLR058C, strain SHM2 (second series), hits give low values 1.02 | S. cerevisiae deletion strains, locus YLR085C, strain ARP6, hits give low values 1.04 | S. cerevisiae deletion strains, locus YLR262C, strain YPT6, hits give low values 1.04 | S. cerevisiae deletion strains, locus YML094W, strain GIM5, hits give low values 1.02 | S. cerevisiae deletion strains, locus YMR219W, strain ESC1, hits give low values 1.04 | S. cerevisiae deletion strains, locus YMR263W, strain SAP30, hits give low values 1 | S. cerevisiae deletion strains, locus YNL153C, strain GIM3, hits give low values 0.983 | S. cerevisiae deletion strains, locus YNL298W, strain CLA4 (second series), hits give low values 0.987 | S. cerevisiae deletion strains, locus YNL322C, strain KRE1, hits give low values 1.01 | S. cerevisiae deletion strains, locus YNR030W, strain Alg12, hits give low values 0.967 | S. cerevisiae deletion strains, locus YOL006C, strain TOP1, hits give low values 0.893 | S. cerevisiae deletion strains, locus YPL055C, strain LGE1, hits give low values 1.05 | S. cerevisiae deletion strains, locus YPL241C, strain CIN2, hits give low values 1 | S. cerevisiae deletion strains, locus YPR135W, strain CTF4, hits give low values 1.05 | S. cerevisiae strains, strain wild type, hits give low values 0.973
